This is a sample that favours compounds with a hit; in the whole collection about 19% have one here.
Gal4-VP16 FLuc: VP16 counterscreen qHTS for inhibitors of ROR gamma transcriptional activity; Drosophila S2 Gal4-VP16 UAS-luciferase, luminescence, 20 h; Potency, µM (highest dose often 53.6 µM), inactives show at the highest dose activity, negative = inhibition, most hits filed as inhibitors; 3.5% of 310,000 active; AID 2546, 2010;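 further: Gal4-VP16 expression switched on by copper sulfate through the metallothionein promoter; nearly all actives have a fitted effect of over 50% in size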
TDP1 cell noCPT: qHTS for Inhibitors of human tyrosyl-DNA phosphodiesterase 1 (TDP1): qHTS in cells in absence of CPT. DT40 Tdp1-/- hTDP1 cells, no CPT, ATP luminescence, 48 h. Potency, µM (titrated, usually from 46.2 µM), inactives show at the top dose activity change, negative = growth inhibition, most hits filed as inhibitors. 15% of 420,000 active; further: nearly all actives have a fitted effect of over 55% in size
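Growth of hTDP1-complemented DT40 Tdp1-knockout cells is measured by ATP luminescence after at least 48 hr compound exposure at 37 °C, with DMSO substituting for the 20 nM CPT used in the parallel screen.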
DT40 TDP1 CPT: qHTS for Inhibitors of human tyrosyl-DNA phosphodiesterase 1 (TDP1): qHTS in cells in presence of CPT; chicken DT40 Tdp1-/-;hTDP1 cells + 20 nM CPT, ATP luminescence, 48 h; Potency, µM (series often up to 46.2 µM), without a hit: top-dose activity change, negative = growth inhibition, most hits filed as inhibitors; 12% of 420,000 active; further: nearly all actives have a fitted effect of over 55% in size
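Cell growth measured by CellTiter-Glo luminescence after a minimum 48 h, 37 C compound exposure with 20 nM CPT in Tdp1-knockout DT40 cells stably expressing hTDP1, seeded 400/well; qHTS titration format.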
TDP1 block: qHTS Assay for Inhibitors of Tyrosyl-DNA Phosphodiesterase (TDP1); Tyrosyl-DNA phosphodiesterase 1 (Homo sapiens), Q9NUW8; recombinant TDP1, AlphaScreen DNA substrate cleavage; Potency, µM (titrated, usually from 130 µM), without a hit: at the highest dose activity change, negative = inhibition, actives largely listed as inhibitors; 0.28% of 350,000 active; AID 485290, 2010; further: nearly all actives have a fitted effect of over 40% in size
Target sequence (Q9NUW8 whole entry, looked up): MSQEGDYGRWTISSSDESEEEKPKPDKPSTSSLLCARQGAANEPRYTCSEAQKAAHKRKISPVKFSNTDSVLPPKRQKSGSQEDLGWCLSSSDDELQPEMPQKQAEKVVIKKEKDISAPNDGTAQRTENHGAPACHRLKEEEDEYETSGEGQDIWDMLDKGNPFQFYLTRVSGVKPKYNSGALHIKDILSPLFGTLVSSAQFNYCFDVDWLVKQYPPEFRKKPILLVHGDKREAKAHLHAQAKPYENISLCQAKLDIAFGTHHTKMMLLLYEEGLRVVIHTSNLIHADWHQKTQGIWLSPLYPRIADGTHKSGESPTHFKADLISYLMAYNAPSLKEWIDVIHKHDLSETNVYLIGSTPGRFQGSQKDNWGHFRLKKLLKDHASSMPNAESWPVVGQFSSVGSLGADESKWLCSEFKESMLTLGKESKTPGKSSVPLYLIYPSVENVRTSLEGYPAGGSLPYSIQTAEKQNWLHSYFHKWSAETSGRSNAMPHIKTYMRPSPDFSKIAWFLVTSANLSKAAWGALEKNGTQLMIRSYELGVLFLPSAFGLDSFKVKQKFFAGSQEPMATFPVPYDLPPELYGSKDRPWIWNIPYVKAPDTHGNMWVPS
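Steps: enzyme plus compound, 15 min RT; add biotin/phosphotyrosine-FITC oligonucleotide (15 nM final), react 5 min; add donor/acceptor beads (10 ug/ml final), 10 min; read AlphaScreen. Tdp1 at 1 nM final.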
RORg inh: qHTS for inhibitors of ROR gamma transcriptional activity; Nuclear receptor ROR-gamma (Mus musculus), P51450; 5.4% of 310,000 active; Potency, µM (series often up to 53.6 µM), for the others: at the highest dose activity change, negative = inhibition, usual class: inhibitors; AID 2551, 2010; Drosophila S2 Gal4-RORgamma UAS-luciferase reporter, 20 h; further: nearly all actives have a fitted effect of over 60% in size
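Drosophila Schneider cells stably carrying a metallothionein-driven Gal4 DBD–ROR gamma fusion and a UAS-Photinus luciferase reporter were exposed to compound for 1 hr, then induced with copper sulfate (700 uM final) for 20 hr at ambient temperature before luminescence reading.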
* = called active by the depositor; ? = inconclusive; . = no result shown; [ ] = remark or other dose. The call rests on the fitted dose curve; in most records, active means well fitted curve in the direction sought with a large enough effect; inconclusive means small, poorly fitted or top-dose-only effect, or another doubt; inactive means no such curve, though single readings can be large; an effect the other way counts as inactive or inconclusive. On the % scale 0 is the no-effect control and ±100 the full control effect; potency means the concentration at half of the fitted maximal effect.

SMILES	Gal4-VP16 FLuc	TDP1 cell noCPT	DT40 TDP1 CPT	TDP1 block	RORg inh
O=C(c1ccccc1)c1sc(N2CCOCC2)nc1-c1ccccc1	-12%	?	?	5%	1%
COc1ccc(N2CCN(S(=O)(=O)c3ccc4c(c3)CCCC4)CC2)c([N+](=O)[O-])c1	?	23µM*	16µM*	8%	?
O=C(NCc1ccco1)C1CC(c2ccc(Cl)cc2)=NO1 (stereo not drawn)	5%	-22%	?	5%	0%
O=C(c1cccc(S(=O)(=O)N2CCCCC2)c1)N1CCN(Cc2ccccc2)CC1	.	?	?	-4%	.
Cc1nc(Sc2ccc(Br)cc2)c(C#N)c(C)c1[N+](=O)[O-]	9%	9.2µM*	21µM*	8%	-17%
CCOC(=O)c1c(C)oc2nc(C)nc(NCCCN3CCN(c4ccccc4OC)CC3)c12	.	23µM*	?	7%	.
CCOc1ccccc1Nc1nc(-c2sc(NC(=O)c3cccc(Cl)c3)nc2C)cs1	-28%	?	?	2%	11µM*
COC(=O)c1sccc1NC(=O)CSCC(=O)O	13%	1%	32%	3%	4%
CCOC(=O)c1c(C)[nH]c(CCC(=O)NCc2cc(Br)ccc2OC)c1C	.	18µM*	?	8%	.
COc1ccc(CN2[C@@H](CC(=O)O)c3ccc(C(F)(F)F)cc3S2(=O)=O)cc1	.	-22%	-30%	.	.
CCCCN(CC)Cc1ccc(CNC(=O)Nc2ccc(OCC)cc2)o1	-2%	?	?	-2%	14%
CC(C)c1ccc[n+](-c2nc([O-])sc2C=O)c1	1%	-4%	-1%	0%	-10%
Cc1cc(NC(=O)CCS(=O)(=O)c2nc(-c3ccccc3)cc(C(F)(F)F)n2)no1	7%	1.8µM*	1.6µM*	4%	-4%
CCOc1cc(/C=C/c2nc3ccccc3c(=O)[nH]2)ccc1O	30%	?	?	.	15%
COc1cccc(CNC(=O)Cc2ccc(NC3=NC4CS(=O)(=O)CC4S3)cc2)c1 (stereo not drawn)	3%	-2%	3%	.	-17%
Cc1ccc(SCCCCN2CCNCC2)cc1	5%	?	21µM*	0%	18%
Cc1ccc(NC(=S)NC(=O)c2ccc(Br)o2)c(C)c1	?	?	?	5%	2.2µM*
CCc1nc2c(OCc3ccc(C(F)(F)F)cc3)cccn2c1N(C)C(=O)c1ccc(C)cc1	.	23µM*	23µM*	.	.
Cc1sc2ncnc(SCC(=O)c3ccc(O)cc3O)c2c1C	?	?	?	.	13µM*
O=C1C(c2ccncc2)=C(O)c2ccccc21	?	18µM*	?	-3%	?
COc1cc2ncc(S(=O)(=O)c3ccccc3)c(N3CCCC(C)C3)c2cc1OC (stereo not drawn)	7%	12µM*	?	.	?
CCOc1ccc(NC(=O)c2ccc(NC(=O)c3ccc(CN4CCOCC4)cc3)cc2)cc1	1%	-18%	-5%	0%	-4%
FC(F)(F)c1cc(CCN2C(=S)NC[C@@H]2c2ccccc2)cc(C(F)(F)F)c1	11µM*	?	?	0%	5.6µM*
O=C(NCc1ccc2c(c1)OCO2)c1[nH]c(C(F)(F)F)nc1-c1ccccc1	.	-20%	-12%	.	.
CC(C)NC(=O)Nc1ccc2c(c1)C(=O)N([C@H](C)CO)C[C@H](C)[C@@H](CN(C)S(=O)(=O)c1ccccc1)O2	.	-5%	-9%	1%	.
SMILES	Gal4-VP16 FLuc	TDP1 cell noCPT	DT40 TDP1 CPT	TDP1 block	RORg inh
CCSc1nsc(NC(=O)Nc2ccc(F)cc2F)n1	?	4.6µM*	4.6µM*	4%	?
COc1ccc([N+](=O)[O-])cc1NC(c1nnc(-c2ccccc2)o1)c1ccccc1F (stereo not drawn)	.	10%	15%	3%	.
CC(C)(C)OC(=O)C[C@@H]1C/C=C\C[C@H](CC(=O)N[C@H](CO)Cc2ccccc2)C(=O)N[C@@H](Cc2ccccc2)COC1=O	.	?	?	1%	.
c1ccc(-c2nc(N3CCOCC3)cc(N3CCOCC3)n2)cc1	-19%	-17%	-27%	-4%	19%
CCN(C(=O)CSc1nnnn1C)C1CCS(=O)(=O)C1 (stereo not drawn)	.	-17%	-15%	2%	.
CCc1nnc(NC(=O)C2Cc3ccccc3CN2S(=O)(=O)c2c(C)c(C)cc(C)c2C)s1 (stereo not drawn)	-13%	?	-26%	5%	11µM*
COC(=O)C1=C(C(=O)OC)[C@@H]2N(Cc3ccccc3)c3ccccc3[C@@]23C[C@@H](C(=O)OC)N(C(=O)c2cc(C)oc2C)C3=N1	.	18µM*	23µM*	3%[12.3 µM]	.
O=C(Nc1nc2ccccc2n1Cc1ccccc1)c1ccc(COc2ccccc2[N+](=O)[O-])o1	?	?	?	6%	?
Cc1cc(C)n(-c2nc(N(C)C)nc(N(C)C)n2)n1	7.1µM*	15µM*	?	1%	2.8µM*
Cc1sc2ncnc(Sc3nnnn3-c3ccc(Cl)cc3)c2c1C	7.1µM*	?	?	1%	4µM*
Cc1cc(N2CCN(C)CC2)n2cc(-c3ccc(F)cc3)nc2n1	-5%[0.365 µM]	?	-7%	0%	24%
COc1cc(NC(=O)CSc2ccc(-c3ccccn3)nn2)cc(OC)c1	10%	?	?	3%	-14%
CCC(C(=O)N1CCc2cc(OC)c(OC)cc2C1)c1ccccc1 (stereo not drawn)	6%	?	-33%	1%	?
CCOC(=O)C(C)NC(=O)c1c(C)oc2ncn(CC(C)C)c(=O)c12 (stereo not drawn)	.	23µM*	?	1%	.
COc1ccc(CN2CCN(C(=O)c3ccc(-c4ccccc4)cc3)CC2)c(OC)c1OC	3%	?	?	3%	0%
CCOc1ccc(CC(=NCCc2ccccc2)C2=C(O)CC(C)(C)CC2=O)cc1OCC	6%	16µM*	15µM*	-3%	30%
Cn1ccc2c(-c3cccc4ccccc34)cc3c(c21)C1CCC3C1 (stereo not drawn)	.	?	-51%	.	.
CC(=O)NC(=S)Nc1ccc(-c2nc3ccc(C)cc3s2)cc1	1.8µM*	?	?	4%	0.5µM*
COc1ccc(N(C(=O)c2snc(C(N)=O)c2N)C(C(=O)NC2CCCC2)c2ccc(F)cc2)c(OC)c1 (stereo not drawn)	?	?	-28%	0%[0.0935 µM]	-2%
CCS(=O)(=O)N1CCC(C(=O)Oc2ccccc2)CC1	5%	20%	23%	.	-1%
